Measurements: PubChem BioAssay (NCI)
The panel holds about 79,000 compounds, 15% with a hit somewhere; the sample as a whole holds those more often. Activity calls are given as the source filed them. Cut-off read from the data, not from the text of the source: active = growth inhibition above about 70%; inactive = the rest.

Legend:
[1] = NCI Yeast Anticancer Drug Screen. Data for the rad52 strain (AID 147);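 note: 0% = growth of vehicle-treated control cultures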; conditions: S. cerevisiae rad52 mutant growth inhibition, stronger effect = higher value
Outline: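 DNA repair-defective yeast; compound exposure; growth scored against vehicle controls.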

[2] = NCI Yeast Anticancer Drug Screen. Data for the wt1 strain (AID 149);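 note: 0% = growth of vehicle-treated wt1 cultures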; conditions: S. cerevisiae wt1 strain (SPY 50644) growth inhibition, stronger effect = higher value
Outline: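 Growth inhibition read against vehicle controls after compound exposure of the wt1 yeast strain.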

[3] = NCI Yeast Anticancer Drug Screen. Data for the rad50EPP+ strain (AID 151);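 note: 0% = growth of vehicle-treated control cultures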; conditions: S. cerevisiae rad50 mutant strain, stronger effect = higher value
Outline: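 rad50EPP+ yeast treated with test compounds. Readout: growth vs vehicle control.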

[4] = NCI Yeast Anticancer Drug Screen. Data for the mgt1 strain (AID 153); conditions: S. cerevisiae mgt1 mutant growth inhibition, stronger effect = higher value
Outline: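 Growth inhibition relative to vehicle controls was scored for the mgt1 yeast strain after compound exposure.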

[5] = NCI Yeast Anticancer Drug Screen. Data for the rad50 strain (AID 155);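 note: 0% = growth of vehicle-only cultures of the same strain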; conditions: S. cerevisiae rad50 strain growth inhibition, stronger effect = higher value
Outline: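 Readout: growth inhibition relative to vehicle-treated cultures. Compound exposure was carried out in a genetically defined yeast strain deficient in DNA damage repair.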

[6] = NCI Yeast Anticancer Drug Screen. Data for the mec2-1 strain (AID 157); conditions: S. cerevisiae mec2-1 strain, stronger effect = higher value
Outline: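 Growth inhibition is read against vehicle-treated controls after compound exposure of the mec2-1 yeast strain, which is defective in DNA damage repair or cell cycle control.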

[7] = NCI Yeast Anticancer Drug Screen. Data for the rad14 strain (AID 159);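 note: 0% = growth of vehicle-treated control cultures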; conditions: S. cerevisiae rad14 strain growth inhibition, stronger effect = higher value
Outline: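 Growth inhibition vs vehicle controls; genetically altered yeast strain (DNA damage repair defect) treated with test compounds.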

[8] = NCI Yeast Anticancer Drug Screen. Data for the sgs1 mgt1 strain (AID 161);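 note: 0% = growth of cultures given vehicle only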; conditions: S. cerevisiae sgs1 mgt1 strain, stronger effect = higher value
Outline: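 Compounds are added to genetically altered yeast, and growth is compared with cultures given vehicle alone to give percent inhibition.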

[9] = NCI Yeast Anticancer Drug Screen. Data for the CLN2oe strain (AID 163);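 note: 0% = growth of vehicle-only control cultures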; conditions: S. cerevisiae CLN2oe strain, stronger effect = higher value
Outline: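 Compound-treated yeast; growth vs vehicle ctrl = % inhibition. Genetically altered strain (cell-cycle control).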

[10] = NCI Yeast Anticancer Drug Screen. Data for the cln2 rad14 strain (AID 165);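 note: 0% = growth equal to vehicle treated cultures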; conditions: S. cerevisiae cln2 rad14 strain, stronger effect = higher value
Outline: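 Growth inhibition, relative to vehicle-treated controls, is the read-out. The test organism is a yeast strain with defined genetic alterations, cln2 rad14.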

[11] = NCI Yeast Anticancer Drug Screen. Data for the bub3 strain (AID 167); conditions: S. cerevisiae bub3 mutant strain, stronger effect = higher value
Outline: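 Readout: yeast growth inhibition, expressed relative to vehicle-only wells. The test organism is a mutant strain from a panel with lesions in DNA repair or checkpoint genes.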

[12] = NCI Yeast Anticancer Drug Screen. Data for the wt2 strain (AID 169);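 note: 0% = growth of vehicle-treated yeast cultures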; conditions: S. cerevisiae wt2 strain growth inhibition, stronger effect = higher value
Outline: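 Compound exposure of yeast; growth compared with vehicle controls; inhibition reported.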

[13] = NCI Yeast Anticancer Drug Screen. Data for the mlh1 strain (AID 171);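 note: 0% = growth of vehicle-treated control cultures of the same strain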; conditions: S. cerevisiae mlh1 strain growth inhibition, stronger effect = higher value
Outline: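 Compounds are applied to a genetically altered yeast strain, and its growth is compared with that of vehicle-treated cultures to give percent inhibition.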

[14] = NCI Yeast Anticancer Drug Screen. Data for the sgs1 strain (AID 173);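 note: 0% = growth of vehicle-only control cultures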; conditions: S. cerevisiae sgs1 mutant, stronger effect = higher value
Outline: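 Compounds applied to genetically altered yeast; growth compared with vehicle-treated cultures to give % inhibition.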

[15] = NCI Yeast Anticancer Drug Screen. Data for the rad18 strain (AID 177); conditions: S. cerevisiae rad18 mutant growth inhibition, stronger effect = higher value
Outline: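 Compounds are applied to a repair-deficient yeast strain, and growth is compared with that of vehicle-treated cultures to give percent inhibition.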

[16] = NCI Yeast Anticancer Drug Screen. Data for the mlh1 rad18 strain (AID 175); conditions: S. cerevisiae mlh1 rad18 strain growth inhibition, stronger effect = higher value
Outline: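 Cells of a genetically altered yeast strain, deficient in DNA damage repair, were treated with compound. Their growth was then compared with that of vehicle-treated cultures to give inhibition.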

[17] = at 5.0 µM (retest, dose inferred, filed as 0.5)
[18] = at 50.0 µM (retest, dose inferred, filed as 5.0)

Measured: growth inhibition

CCCCC(CC)C(=O)[O][Sn]([CH2]CCC)([CH2]CCC)[O]C(=O)C(CC)CCCC (stereo not drawn)
active: [1]; at 33.0 µM 92% | [1]; at 100.0 µM 98% | [2]; at 33.0 µM 93% | [2]; at 100.0 µM 98% | [4]; at 33.0 µM 95% | [4]; at 100.0 µM 98% | [5]; at 33.0 µM 92% | [5]; [18] 98% | [5]; at 50.0 µM 86.4% | [5]; at 100.0 µM 97% | [6]; [17] 72% | [6]; at 33.0 µM 94% | [6]; at 50.0 µM 87.7% | [6]; at 100.0 µM 98% | [7]; at 33.0 µM 90% | [7]; at 100.0 µM 97% | [8]; [18] 95% | [8]; at 50.0 µM 89.4% | [9]; at 33.0 µM 92% | [9]; at 100.0 µM 98% | [10]; [18] 97% | [10]; at 50.0 µM 86.2% | [11]; at 33.0 µM 95% | [11]; [18] 93% | [11]; at 50.0 µM 89.8% | [11]; at 100.0 µM 98% | [12]; at 33.0 µM 90% | [12]; at 100.0 µM 98% | [13]; at 33.0 µM 88% | [13]; at 100.0 µM 97% | [14]; at 33.0 µM 89% | [14]; at 100.0 µM 97% | [15]; at 33.0 µM 91% | [15]; at 100.0 µM 97%
inactive: [1]; at 1.2 µM 6% | [1]; at 3.7 µM 11% | [1]; at 11.0 µM 47% | [2]; at 1.2 µM -14% | [2]; at 3.7 µM -7% | [2]; at 11.0 µM 46% | [3]; at 1.2 µM 18% | [3]; at 3.7 µM 6% | [3]; at 11.0 µM 8% | [3]; at 33.0 µM 12% | [3]; at 100.0 µM 29% | [4]; at 1.2 µM -11% | [4]; at 3.7 µM 9% | [4]; at 11.0 µM 60% | [5]; at 1.2 µM 14% | [5]; at 3.7 µM 11% | [5]; [17] 50% | [5]; at 11.0 µM 51% | [6]; at 1.2 µM -11% | [6]; at 3.7 µM 14% | [6]; at 11.0 µM 56% | [6]; [18] 69% | [7]; at 1.2 µM -8% | [7]; at 3.7 µM 3% | [7]; at 11.0 µM 47% | [8]; [17] 2% | [9]; at 1.2 µM -21% | [9]; at 3.7 µM 5% | [9]; at 11.0 µM 37% | [10]; [17] 59% | [11]; at 1.2 µM 6% | [11]; at 3.7 µM 18% | [11]; [17] 44% | [11]; at 11.0 µM 68% | [12]; at 1.2 µM -27% | [12]; at 3.7 µM -10% | [12]; at 11.0 µM 49% | [13]; at 1.2 µM -38% | [13]; at 3.7 µM -21% | [13]; at 11.0 µM 33% | [14]; at 1.2 µM 2% | [14]; at 3.7 µM -5% | [14]; at 11.0 µM 37% | [15]; at 1.2 µM -2% | [15]; at 3.7 µM 0% | [15]; at 11.0 µM 46%

COc1cc(C2c3cc4c(cc3OC(OC(C)=O)C2C)OCO4)cc(OC)c1OC (stereo not drawn)
inactive: [1]; at 1.2 µM -1% | [1]; at 3.7 µM -2% | [1]; at 11.0 µM -2% | [1]; at 33.0 µM -5% | [2]; at 1.2 µM -2% | [2]; at 3.7 µM -3% | [2]; at 11.0 µM -5% | [2]; at 33.0 µM -11% | [2]; at 100.0 µM 56% | [3]; at 1.2 µM -3% | [3]; at 3.7 µM -1% | [3]; at 11.0 µM 1% | [3]; at 33.0 µM -1% | [3]; at 100.0 µM 5% | [4]; at 1.2 µM -2% | [4]; at 3.7 µM -1% | [4]; at 11.0 µM -10% | [4]; at 33.0 µM -12% | [4]; at 100.0 µM 43% | [5]; at 1.2 µM -1% | [5]; at 3.7 µM -1% | [5]; [17] 1% | [5]; at 11.0 µM -5% | [5]; at 33.0 µM -5% | [5]; [18] 49% | [5]; at 50.0 µM -0.3% | [6]; at 1.2 µM -6% | [6]; at 3.7 µM 0% | [6]; [17] -4% | [6]; at 11.0 µM -1% | [6]; at 33.0 µM -5% | [6]; [18] 5% | [6]; at 50.0 µM 2.6% | [6]; at 100.0 µM 56% | [7]; at 1.2 µM -3% | [7]; at 3.7 µM -4% | [7]; at 11.0 µM -11% | [7]; at 33.0 µM -10% | [7]; at 100.0 µM 52% | [8]; [17] -8% | [8]; [18] 29% | [8]; at 50.0 µM -4.55% | [9]; at 1.2 µM -7% | [9]; at 3.7 µM -7% | [9]; at 11.0 µM -18% | [9]; at 33.0 µM -13% | [10]; [17] -14% | [10]; [18] 3% | [10]; at 50.0 µM -13.1% | [11]; at 1.2 µM 5% | [11]; at 3.7 µM 5% | [11]; [17] 17% | [11]; at 11.0 µM 22% | [11]; at 33.0 µM 38% | [11]; [18] 58% | [11]; at 50.0 µM 35.6% | [12]; at 1.2 µM -2% | [12]; at 3.7 µM -5% | [12]; at 11.0 µM -6% | [12]; at 33.0 µM -13% | [12]; at 100.0 µM 66% | [13]; at 1.2 µM -2% | [13]; at 3.7 µM -5% | [13]; at 11.0 µM -2% | [13]; at 33.0 µM -7% | [13]; at 100.0 µM 69% | [14]; at 1.2 µM -3% | [14]; at 3.7 µM -2% | [14]; at 11.0 µM -3% | [14]; at 33.0 µM -3% | [16]; [17] -4% | [16]; [18] 23% | [16]; at 50.0 µM -2.5% | [15]; at 1.2 µM -3% | [15]; at 3.7 µM -4% | [15]; at 11.0 µM 1% | [15]; at 33.0 µM 5%
active: [1]; at 100.0 µM 82% | [5]; at 100.0 µM 77% | [9]; at 100.0 µM 72% | [11]; at 100.0 µM 89% | [14]; at 100.0 µM 79% | [15]; at 100.0 µM 85%

CC(NCCN(C)C)C1CCC2C3CCc4cc(O)ccc4C3CCC12C (stereo not drawn)
inactive: [1]; at 1.2 µM 6% | [1]; at 3.7 µM 16% | [1]; at 11.0 µM 57% | [2]; at 1.2 µM -4% | [2]; at 3.7 µM -1% | [2]; at 11.0 µM 7% | [2]; at 33.0 µM 43% | [3]; at 1.2 µM 26% | [3]; at 3.7 µM 41% | [3]; at 11.0 µM 66% | [4]; at 1.2 µM 0% | [4]; at 3.7 µM 1% | [4]; at 11.0 µM 13% | [5]; at 1.2 µM 14% | [5]; at 3.7 µM 19% | [5]; [17] -10% | [5]; at 11.0 µM 57% | [5]; [18] 55% | [6]; at 1.2 µM 2% | [6]; at 3.7 µM 5%
active: [1]; at 33.0 µM 93% | [1]; at 100.0 µM 95% | [2]; at 100.0 µM 97% | [3]; at 33.0 µM 90% | [3]; at 100.0 µM 96% | [4]; at 33.0 µM 75% | [4]; at 100.0 µM 97% | [5]; at 33.0 µM 92% | [5]; at 50.0 µM 81% | [5]; at 100.0 µM 93%
